# In PubChem BioAssay (NCATS):
# Where “and” joins values, the source holds several entries; their conditions need not be identical. Identical values can stand only once. Inconclusive results are not listed. Values without a mark were called inactive. Calls come from the whole dose curve.
# Target: Bile acid receptor (Homo sapiens) (UniProt Q96RI1)
# Assay: qHTS assay for small molecule agonists of farnesoid X receptor signaling (AID 588527);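 note: series mostly up to about 77 µM; 0% = vehicle basal and 100% = reference agonist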
# Conditions: HEK293T FXR-UAS-bla, beta-lactamase ratio, 16 h; activation: hits give high values
# From the text: NIH Chemical Genomics Center [NCGC] U.S. Environmental Protection Agency [EPA] National Institutes of Environmental Health Sciences [NIEHS] National Toxicology Program [NTP] NCGC Assay Overview The farnesoid-X-receptor (FXR), a nuclear hormone receptor is highly expressed in liver, intestine, kidney and adrenal cortex. Natural ligands of FXR are the bile acids (Cholic acid, Chenodeoxy cholic acid etc). It is an important regulator of diverse metabolic pathways, including the bile acid homeostasis, lipid and glucose metabolisms. FXR regulates the expression of target genes by binding either as a monomer or as a heterodimer with RXR (retinoid X receptor). As FXR regulates a large number of target genes involved in bile acid, lipoprotein and glucose metabolisms, it is a potential pharmacological target for bile acid and lipid disorders. Thus screening environmental chemicals on FXR signaling can be used for the studies focused on metabolic syndrome, hepatic and intestinal toxicity etc.
# NCGC Assay Protocol Summary Using a beta-lactamase reporter-gene under control of Farnesoid X receptor (FXR) response element, a cell-based assay [GeneBLAzer FXR-UAS-bla assay developed by Invitrogen] was used to measure FXR ligands signaling. GeneBLAzer FXR-UAS-bla HEK293T cells were used with assay medium containing 10% dialyzed FBS. The assay was performed in clear bottom black Greiner 1536-well plates. Chenodeoxycholic acid and Guggulsterone were used in the screen as agonist and antagonist positive controls respectively. Library compounds were measured for their ability to stimulate the reporter gene activity. Compounds were screened in a titration series in 1536-well format. […] Data was normalized relative to Chenodeoxycholic acid control (100 uM, 100%), and DMSO only wells (basal, 0%). Concentration-response titration points for each compound were fitted to the Hill equation yielding concentrations of half-maximal stimulation (EC50) and maximal response (efficacy) values. qHTS protocol for FXR beta-lactamase assay in agonist mode [Step] [Parameter] [Value] [Description] 1. Reagent; 6 uL; 5000 cells/well 2. Incubation; 37 C for 5-7 hrs 3. Compounds; 23 nL; 0.59 nM to 92 uM 4. Controls (Chenodeoxycholic acid); 23 nL, - One column with dose response, start 200 uM, 1:2 dilutions in duplicates - Final concentrations of 100 uM and 60 uM in two columns 5. Incubation; 37 C for 16 hrs 6. Detection reagent; 1 uL of CCF4-dye 7. Incubation; RT for 2 hrs 8. Detection; Fluorescence; Envision plate reader
# Sequence of Bile acid receptor (Homo sapiens) (Q96RI1 whole entry, looked up): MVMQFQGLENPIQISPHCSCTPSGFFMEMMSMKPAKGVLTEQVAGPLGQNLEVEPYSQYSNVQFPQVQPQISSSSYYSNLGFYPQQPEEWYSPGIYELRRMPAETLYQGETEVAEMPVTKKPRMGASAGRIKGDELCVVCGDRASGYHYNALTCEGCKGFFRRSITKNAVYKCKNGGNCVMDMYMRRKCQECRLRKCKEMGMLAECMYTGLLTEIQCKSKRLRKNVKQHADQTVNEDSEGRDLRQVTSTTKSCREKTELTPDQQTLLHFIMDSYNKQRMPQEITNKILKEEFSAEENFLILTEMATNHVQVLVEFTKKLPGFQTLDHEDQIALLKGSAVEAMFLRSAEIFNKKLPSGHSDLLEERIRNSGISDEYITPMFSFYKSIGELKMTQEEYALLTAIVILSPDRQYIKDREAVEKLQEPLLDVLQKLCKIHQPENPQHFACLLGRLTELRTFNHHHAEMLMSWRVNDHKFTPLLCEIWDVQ
row,SMILES,activation
1,N=C1C=CC(=C(c2ccc(N)cc2)c2ccc(N)cc2)C=C1,3.86%
2,O=C(NC(=O)c1c(F)cccc1F)Nc1ccc(Cl)cc1,1.72%
3,CC1=CC(=O)NS(=O)(=O)O1,1.83% and 0.839%
4,C=CCCCCCC,-0.782%
5,O=C(O)C1C(C(=O)O)C2(Cl)C(Cl)=C(Cl)C1(Cl)C2(Cl)Cl (stereo not given),0.987%
6,O=c1n(CCO)c(=O)n(CCO)c(=O)n1CCO,0.713%
7,CC1(C)CC(NCCCCCCNC2CC(C)(C)NC(C)(C)C2)CC(C)(C)N1,5.33%
8,CCCCC(CC)COP(=O)(O)OCC(CC)CCCC (stereo not given),-0.5%
9,CCCCOC(=O)/C=C\C(=O)OCCCC,-3.9%
10,O=[N+]([O-])c1ccc2nc[nH]c2c1,-1.7%
11,N#CCNC(=O)c1cnccc1C(F)(F)F,-0.0822%
12,Cc1cccc2ccccc12,-0.539%
13,CCOc1cc(OCC)c(C(C)=O)cc1OCC,0.582%
14,O=C(O)CCSSCCC(=O)O,-1.56%
15,COc1nc(C)nc(NC(=O)NS(=O)(=O)c2ccccc2OCCCl)n1,-2.13%
16,CCC[CH2][Sn]([CH2]CCC)[CH2]CCC,6.72%
17,CC(=C/C=C/C(C)=C/C=C/C=C(C)/C=C/C=C(C)/C=C/C(=O)O)/C=C/C(=O)O,-1.08%
18,NCCCCCCCCCCC(=O)O,1.65%
19,O=c1[nH]c2ccccc2c(=O)o1,0.0754%
20,O=C(O)CN(CCCN(CC(=O)O)CC(=O)O)CC(=O)O,8.42%

row,SMILES,activation
1,CCC(C)(C)C(=O)O,0.339%
2,NC(=O)Nc1nc2ccccc2[nH]1,-1.18%
3,O=C(O)CCCCCCC(=O)O,1.16%
4,COC[C@H](C)N(C(=O)CCl)c1c(C)csc1C,-0.72%
5,CCN(Cc1c(F)cccc1Cl)c1c([N+](=O)[O-])cc(C(F)(F)F)cc1[N+](=O)[O-],8.75%
6,ClCc1ccccc1Cl,-0.339%
7,Cc1ccccc1OCC1CO1 (stereo not given),-1.27%
8,Clc1ccc(C(Cl)(Cl)Cl)cc1,-1.93%
9,CCC(=O)/C=C/C1C(C)=CCCC1(C)C (stereo not given),-0.845%
10,CC1(C)CCC(Cc2ccc(Cl)cc2)C1(O)Cn1cncn1 (stereo not given),4.35%
11,CCOC(=O)C(C)Oc1ccc(Oc2nc3ccc(Cl)cc3o2)cc1 (stereo not given),-3.02%
12,NC=O,-0.541%
13,CC(C)[C@@H]1CC[C@@H](C)C[C@H]1O,0.612%
14,c1ccc2c(c1)Cc1ccccc1-2,0.0131%
15,CCCCCCCCCCCO,-0.12%
16,C=C(C)c1ccccc1,-3.16%
17,O=C(O)CNC(=O)c1ccc([N+](=O)[O-])cc1,1.14%
18,CCCCCCCC[Si](Cl)(Cl)Cl,0.799%
19,COC(=O)c1ccccc1S(=O)(=O)NC(=O)Nc1nc(OC(F)F)cc(OC(F)F)n1,2.12%
20,CC(=O)OCc1ccc2c(c1)OCO2,-1.12%
